The values that follow come from PubChem BioAssay (NCI).

Common to all, as to test: NCI-60 one-dose screen, 48 h (100 = growth as untreated, 0 = no growth, -100 = all killed)
Common to all, as to details: 10 µM

Assay [1] concerns SN12C renal.
Assay [2] relates to UO-31 renal.
The test system of assay [3] is TK-10 renal.
For assay [4], the system named is ACHN renal.
Assay [5] relates to CAKI-1 renal.
Assay [6] relates to A498 renal.
For assay [7], the system named is CCRF-CEM leukemia.
Assay [8] deals with MOLT-4 leukemia.
For assay [9], the system named is SR leukemia.

Molecules are shown by their SMILES. This is part of a sample that, as a whole, favours compounds with a hit. Of some 83,000 tested, about 20% had one in any assay.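 Note: values are percent growth. 100 is the growth of untreated cells, values between 100 and 0 indicate rising inhibition; between -100 and 0 indicates cell death.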 Unmarked numbers belong to inactive results. Active and inactive are the calls of the source. The calls were made as follows: active = growth percent below 10; inactive = the rest.

For the compound `COc1ccc(S(=O)(=O)NCCCNc2nccc(-c3c(-c4ccc(F)cc4)nc4sccn34)n2)cc1`, the growth is 59.5% in assay [1]; 22.1% in assay [2]; 60.5% in assay [3]; 36.5% in assay [4]; 39.4% in assay [5]; 58.5% in assay [6]. For the same compound, the growth was 37.6% in assay [7], 34.4% in assay [8] and 28.3% in assay [9].
For the compound `COc1cc(NC(=O)CCSc2nc3ccc(Cl)cc3c(=O)n2Cc2ccccc2)cc(OC)c1OC`, the growth in assay [1] is 80%; in [2] it was 74.1%; in assay [3], 109%; in [4], 45.9%; in [5], 63.7%; in assay [6] it was 33.5%. The growth was 78.1% in assay [7], 60.6% in assay [8] and 66.5% in assay [9].
For the compound `O=C1/C(=C\c2ccc(F)cc2)CN(C(=O)c2ccccc2F)C/C1=C\c1ccc(F)cc1`, the growth in [1] was -57.1% (active); in assay [2], -72.6% (active); in assay [3], 9.87% (active); in assay [4], -33.1% (active); in assay [5] it was -35.4% (active); in [6], 47.5%. Besides, the figures for the growth in assay [7], in assay [8] and in [9] were -16.4% (active), -1.83% (active) and -17.7% (active), respectively.
Turning to `COc1cc2cc3c(nc2cc1OC)CCN3Cc1ccc(NC(=O)c2ccc(Cl)c(C(F)(F)F)c2)cc1`, the growth is 91.3% in assay [1]; 71.9% in assay [2]; 131% in assay [3]; 84.7% in assay [4]; 84.3% in [5]; 130% in assay [6]. Besides, the growth in [7] was 91%; in [8] it was 56.8%; in assay [9], 70.6%.
Turning to `COc1ccc(-c2nc3sc(-c4ccc(OC)cc4)c(-c4ccc(OC)cc4)n3c2/C=C/c2ccc(C(C)C)cc2)cc1`, the growth in assay [1] was 99.2%; in [2], 83.6%; in assay [3] it was 97.7%; in [4] it was 97.9%; in assay [5], 82.2%; in assay [6], 99.1%. The growth in assay [7] is 96%; in assay [9], 97.4%.
With `O=C1/C(=C\c2ccccc2)CN(C(=O)c2ccccc2F)C/C1=C\c1ccccc1`, the growth was 6.12% (active) in assay [1]; 12.4% in assay [2]; 53.8% in assay [3]; -3.34% (active) in assay [4]; 30.4% in assay [5]; 45% in [6]. The growth is -7.33% (active) in assay [7], -4.02% (active) in assay [8] and -35.1% (active) in assay [9].
For the compound `C=C(NC(=O)C(=C)NC(=O)c1csc(C2=NC3c4csc(n4)C4NC(=O)c5csc(n5)C(C(C)(O)C(C)O)NC(=O)C5CSC(=N5)/C(=C/C)NC(=O)C(C(C)O)NC(=O)c5csc(n5)C3(CC2)NC(=O)C(C)NC(=O)C(=C)NC(=O)C(=C)NC(=O)C(C(C)C)NC2C=Cc3c(C(C)O)cc(nc3C2O)C(=O)OC4C)n1)C(N)=O` (stereo unspecified), the growth in assay [1] is 30.4%; in assay [2], -42.2% (active); in [3], -9.31% (active); in assay [4], -26.8% (active); in [5] it was 15.8%; in assay [6], -30.3% (active). Further, the growth in assay [7] was -31.7% (active); in assay [8], -15% (active); in assay [9], 5.93% (active).
As for `CS(=O)(=O)Nc1ccc(Nc2c3ccccc3nc3cc(N)ccc23)cc1`, the growth in assay [1] was 5.31% (active); in assay [2], 28.6%; in assay [3], 62.3%; in [4], 24.9%; in assay [5], 19.9%; in assay [6], 57.1%. In addition, the values for the growth in [8] and in [9] were 5.41% (active) and 8.53% (active), respectively.
Consider `Cn1c([N+](=O)[O-])cnc1/C=C1\Oc2cc(Cl)ccc2C1=O`, for which the growth in assay [1] is -15.1% (active); in assay [2], -35.2% (active); in assay [3], -24.4% (active); in [4], 6.42% (active); in assay [5], -21.1% (active); in assay [6], 57.4%. In addition, the results for the growth in assay [7] and in [9] were -0.667% (active) and 8.29% (active), respectively.
Consider `CSc1nn(-c2ccccc2)c2ncnc(Oc3ccccc3)c12`, for which the growth in [1] was 86.2%; in assay [2], 7.79% (active); in assay [3], 106%; in assay [4], 106%; in assay [5] it was 88.7%; in [6], 138%. Further, the growth is 89.6% in [7], 97.3% in assay [8] and 84% in assay [9].
Consider `COc1ccccc1CNCCCN1C(=O)c2ccc3c4c(ccc(c24)C1=O)C(=O)N(CCCN)C3=O`, for which the growth in assay [1] was -89% (active); in assay [2], -20.8% (active); in assay [3] it was -3.35% (active); in assay [4], 2.62% (active); in assay [5] it was 31.3%; in [6], -0.046% (active). For the same compound, the growth was -10.4% (active) in [7] and 5.24% (active) in assay [9].
As for `Nc1c(C(=O)Nc2cccc(F)c2)sc2nc3c(cc12)C(=O)CCC3`, the growth is 37.4% in assay [1]; 56.1% in [2]; 85.5% in [3]; 53.6% in [4]; 28% in assay [5]; -12.1% (active) in assay [6]. Further, the growth in assay [7] is 17.9%; in assay [8], 66.3%; in assay [9] it was 16.1%.
`CC(=O)C1CCC2C3CC(F)C4=CC(=O)CCC4(C)C3C(O)CC12C` (stereo unspecified): the growth in assay [1] is 92%; in [2], 75.8%; in [3], 122%; in assay [4], 99.7%; in assay [5] it was 96.1%; in [6] it was 116%. Also, the results for the growth in assay [7], in assay [8] and in assay [9] were 93.6%, 85.8% and 92.9%, respectively.
With `O=C(Nc1ccc(Cl)cc1)N1NC(c2ccc(Cl)cc2)C=C1c1ccccc1` (stereo unspecified), the growth in assay [1] is 108%; in assay [2] it was 85.8%; in assay [3], 103%; in [4] it was 116%; in assay [5] it was 103%; in [6] it was 103%. Also, the figures for the growth in [7], in assay [8] and in assay [9] were 58.3%, 83.7% and 81.4%, respectively.
For `O=C(Nc1cccc(-n2cc(-c3ccncc3)c(-c3ccc(O)c(Cl)c3)n2)c1)c1cc(C(F)(F)F)cc(C(F)(F)F)c1`, the growth in assay [1] is 63.6%; in assay [2] it was 47.8%; in assay [3], 62%; in assay [4], 44.8%; in assay [5], 30.7%; in [6], 57.2%. The growth is 29.5% in assay [7], 34.4% in assay [8] and 39.1% in assay [9].
